Some test systems named below: PDPK1; PFTAIRE2; PHKG1; PHKG2; PIK3C2B; PIK3C2G; PIK3CA; PIK3CB; PIK3CD.
Holding throughout (settings): concentration: 1 μM, replicates: in singlicate; n = 1
In a further assay the test system is T1, PFTK1.
T1 construct: gene CDK14
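Further: KINOMEscan kinase panel screen.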

For `COc1cccc(C2=C(Nc3cccc(C(=O)O)c3)C(=O)NC2=O)c1` [SB-390770], the “%Inh” value with PDPK1 is on record as 0%; with PFTAIRE2, 13%; with PFTK1 it was 0%; in the assay with PHKG1, 0%; in the assay on PHKG2, 1%; with PIK3C2B it was 0%. In addition, the “%Inh” value with PIK3C2G stood at 22%; with PIK3CA, 8%; in the assay with PIK3CB, 0%; in the assay on PIK3CD, 32%.
As for `C[C@@H]1CC[C@H](C(=O)NC2CCCCC2)CN1c1cc(-c2ccc3c(N)n[nH]c3c2)nc(N)n1` [GSK2291363], the “%Inh” value with PDPK1 came out at 95.3%; in the assay with PFTAIRE2, 26%; in the assay on PFTK1, 27%; in the assay on PHKG1, 0%; with PHKG2 it was 17%; in the assay on PIK3C2B, 0%. The “%Inh” value in the assay on PIK3C2G, in the assay on PIK3CA, with PIK3CB and in the assay with PIK3CD was 0% each time.
Consider `Nc1nc(-c2ccccc2F)c(-c2ccnc3ccccc23)s1` [GW560459], for which the “%Inh” value came to 0% in the assay on PDPK1; 12% in the assay on PFTAIRE2; 5% in the assay on PFTK1; 7% with PHKG1; 0% in the assay on PHKG2; 0% in the assay on PIK3C2B. Further, the “%Inh” value turned out to be 0% in the assay with PIK3C2G, 0% with PIK3CA, 0% in the assay on PIK3CB and 12% in the assay with PIK3CD.
`Fc1cccc(CSc2nnc(-c3ccc4c(c3)CCO4)o2)c1`: the “%Inh” value in the assay on PDPK1 amounted to 0%; in the assay with PFTAIRE2 it was 10%; with PFTK1, 0%; in the assay on PHKG1, 1%; in the assay with PHKG2, 0%; in the assay with PIK3C2B it was 1%. The “%Inh” value in the assay on PIK3C2G stood at 17%; in the assay on PIK3CA, 10%; with PIK3CB, 14%; in the assay on PIK3CD it was 0%.
